This is one part of a sample in which the strongest signals are shown more often than they occur.
How the values were obtained:
Test in all cases: glycan array binding signal (z-score within array); higher = stronger binding
Conditions in all cases: glycan notation: IUPAC condensed, linker removed
GalNAc(a1-3)GalNAc = biological target: GalNAc(a1-3)GalNAc
In short: (§1)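 The binding signal is a Z-score computed within each array. Data were drawn from 3228 arrays in the Consortium for Functional Glycomics database, restricted to those with a known protein sequence. Scores were averaged over arrays of the same protein sequence at different concentrations or buffers, and over linkers, and negative values can be taken as non-binding.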

[1] = biological target: GalNAc(a1-3)GalNAc(b1-3)Gal(a1-4)Gal(b1-4)GlcNAc
In short: as §1

[2] = biological target: GlcNAc(b1-2)[GlcNAc(b1-4)]Man(a1-3)[GlcNAc(b1-4)][GlcNAc(b1-2)Man(a1-6)]Man(b1-4)GlcNAc(b1-4)GlcNAc
In short: as §1

[3] = biological target: GlcNAc(b1-3)Gal(b1-4)GlcNAc(b1-6)[GlcNAc(b1-3)Gal(b1-3)]GalNAc
In short: as §1

[4] = biological target: Kdn(a2-3)Gal(b1-4)[Fuc(a1-3)]GlcNAc
In short: as §1

[5] = biological target: Man(a1-2)Man(a1-2)Man(a1-3)Man
In short: as §1

[6] = biological target: Man(a1-2)Man(a1-2)Man(a1-6)[Man(a1-3)]Man
In short: as §1

[7] = biological target: Man(a1-3)[Man(a1-6)]Man(a1-6)[Man(a1-3)]Man
In short: as §1

[8] = biological target: Neu5Ac(a2-3)Gal(b1-3)GlcNAc(b1-6)GalNAc
In short: as §1

[9] = biological target: Neu5Ac(a2-3)Gal(b1-4)GlcNAc(b1-2)[Neu5Ac(a2-3)Gal(b1-4)GlcNAc(b1-4)]Man(a1-3)[GlcNAc(b1-4)][Neu5Ac(a2-3)Gal(b1-4)GlcNAc(b1-2)[Neu5Ac(a2-3)Gal(b1-4)GlcNAc(b1-6)]Man(a1-6)]Man(b1-4)GlcNAc(b1-4)GlcNAc
In short: as §1

[10] = biological target: Neu5Ac(a2-3)Gal(b1-4)GlcNAc(b1-2)[Neu5Ac(a2-3)Gal(b1-4)GlcNAc(b1-6)]Man(a1-6)[Neu5Ac(a2-3)Gal(b1-4)GlcNAc(b1-2)Man(a1-3)]Man(b1-4)GlcNAc(b1-4)GlcNAc
In short: as §1

[11] = biological target: Neu5Ac(a2-3)Gal(b1-4)GlcNAc(b1-3)Gal(b1-4)GlcNAc(b1-3)Gal(b1-4)GlcNAc
In short: as §1

[12] = biological target: Neu5Ac(a2-3)Gal(b1-4)GlcNAc(b1-3)Gal(b1-4)GlcNAc(b1-3)[Neu5Ac(a2-3)Gal(b1-4)GlcNAc(b1-3)Gal(b1-4)GlcNAc(b1-6)]GalNAc
In short: as §1

[13] = biological target: Neu5Ac(a2-3)Gal(b1-4)GlcNAc6S
In short: as §1

[14] = biological target: Neu5Ac(a2-3)Gal(b1-4)[Fuc(a1-3)]GlcNAc6S
In short: as §1

[15] = biological target: Neu5Ac(a2-6)Gal(b1-4)GlcNAc(b1-2)Man(a1-3)[Neu5Ac(a2-6)Gal(b1-4)GlcNAc(b1-2)Man(a1-6)]Man(b1-4)GlcNAc(b1-4)GlcNAc
In short: as §1

[16] = biological target: Neu5Ac(a2-6)Gal(b1-4)GlcNAc(b1-2)Man(a1-6)[Gal(b1-4)GlcNAc(b1-2)Man(a1-3)]Man(b1-4)GlcNAc(b1-4)GlcNAc
In short: as §1

[17] = biological target: Neu5Ac(a2-6)Gal(b1-4)GlcNAc(b1-2)Man(a1-6)[GlcNAc(b1-2)Man(a1-3)]Man(b1-4)GlcNAc(b1-4)GlcNAc
In short: as §1

[18] = biological target: Neu5Ac(a2-6)Gal(b1-4)GlcNAc(b1-2)[Neu5Ac(a2-6)Gal(b1-4)GlcNAc(b1-4)]Man(a1-3)[GlcNAc(b1-4)][Neu5Ac(a2-6)Gal(b1-4)GlcNAc(b1-2)[Neu5Ac(a2-6)Gal(b1-4)GlcNAc(b1-6)]Man(a1-6)]Man(b1-4)GlcNAc(b1-4)GlcNAc
In short: as §1

Neu5Ac(a2-6)GalNAc = biological target: Neu5Ac(a2-6)GalNAc
In short: as §1

[19] = biological target: Neu5Ac(a2-6)GalNAc(b1-4)GlcNAc
In short: as §1

[20] = biological target: Neu5Ac(a2-6)GalNAc(b1-4)GlcNAc6S
In short: as §1

[21] = biological target: Neu5Ac(a2-8)Neu5Ac(a2-3)Gal(b1-4)GlcNAc
In short: as §1

[22] = biological target: Neu5Ac(a2-8)Neu5Ac(a2-8)Neu5Ac(a2-3)[Gal(b1-3)GalNAc(b1-4)]Gal(b1-4)Glc
In short: as §1

[23] = biological target: Neu5Gc(a2-3)Gal(b1-4)GlcNAc
In short: as §1

[24] = biological target: Neu5Gc(a2-8)Neu5Ac(a2-3)Gal(b1-4)GlcNAc
In short: as §1

[25] = biological target: Neu5Gc(a2-8)Neu5Gc(a2-6)Gal(b1-4)GlcNAc
In short: as §1

B1: DCIR1 (Mus musculus), Q9QZ15 (protein)
chain: MASEITYAEVKFKNESNSLHTYSESPAAPREKPIRDLRKPGSPSLLLTSLMLLLLLLAITFLVAFIIYFQKYSQLLEEKKAAKNIMHNELNCTKSVSPMEDKVWSCCPKDWRLFGSHCYLVPTVSSSASWNKSEENCSRMGAHLVVIQSQEEQDFITGILDTHAAYFIGLWDTGHRQWQWVDQTPYEESITFWHNGEPSSGNEKCATIIYRWKTGWGWNDISCSLKQKSVCQMKKINL
GalNAc(a1-3)GalNAc
  glycan array binding signal (z-score): -0.78
[1]
  glycan array binding signal (z-score): 2.31
[2]
  glycan array binding signal (z-score): -0.101
[3]
  glycan array binding signal (z-score): -0.947
[4]
  glycan array binding signal (z-score): 2.92
[5]
  glycan array binding signal (z-score): -0.962
[6]
  glycan array binding signal (z-score): 4.44
[7]
  glycan array binding signal (z-score): 0.267
[8]
  glycan array binding signal (z-score): 0.265
[9]
  glycan array binding signal (z-score): -0.887
[10]
  glycan array binding signal (z-score): 0.375
[11]
  glycan array binding signal (z-score): -0.844
[12]
  glycan array binding signal (z-score): 1.36
[13]
  glycan array binding signal (z-score): 0.145
[14]
  glycan array binding signal (z-score): -0.532
[15]
  glycan array binding signal (z-score): -0.079
[16]
  glycan array binding signal (z-score): -0.16
[17]
  glycan array binding signal (z-score): 2.04
[18]
  glycan array binding signal (z-score): -0.823
Neu5Ac(a2-6)GalNAc
  glycan array binding signal (z-score): 2.86
[19]
  glycan array binding signal (z-score): -0.517
[20]
  glycan array binding signal (z-score): -0.058
[21]
  glycan array binding signal (z-score): -1.1
[22]
  glycan array binding signal (z-score): 2.88
[23]
  glycan array binding signal (z-score): -0.678
[24]
  glycan array binding signal (z-score): -1.04
[25]
  glycan array binding signal (z-score): -0.802
